Molecules are shown by their SMILES. Values joined by “and” are separate entries in the source; they are usually repeats but may differ in a detail not shown here. Equal entries are not always repeated. About 610 (9.5%) of roughly 6,400 compounds were called active. This is one part of a sample in which actives are shown more often than they occur. No stated cut-off is given here; in the data, active means activity change below about -70%; inconclusive means no clear call, values can overlap the other calls; inactive means above that. More than one record can exist for a structure, and the calls need not agree.

From PubChem BioAssay AID1259421 (Broad Institute, 2018) come the findings set out here.

The nature of the test: T. gondii ME49Luc in HeLa cells, luciferase assay, 72 h, no IFN-y (AID 1259421). The following applies: stronger effect = lower value, concentration not given here.
As for `COC1CC2CCC(C)C(O)(O2)C(=O)C(=O)N2CCCCC2C(=O)OC(C(C)CC2CCC(O)C(OC)C2)CC(=O)C(C)/C=C(\C)C(O)C(OC)C(=O)C(C)CC(C)/C=C/C=C/C=C/1C` (stereo not given), the activity change, negative = inhibition was 5.34% (inactive) and -8.87% (inactive). The value for `CC(=O)c1ccc(NS(C)(=O)=O)c(Oc2ccc(F)cc2F)c1` was 22.3% (inactive); that for `CO[C@H]1C(=O)[C@@]2(C)[C@H]([C@@H](OC(=O)c3ccccc3)[C@@]3(O)C[C@H](OC(=O)[C@H](O)[C@@H](NC(=O)OC(C)(C)C)c4ccccc4)C(C)=C1C3(C)C)[C@]1(OC(C)=O)CO[C@@H]1C[C@H]2OC` was -82.6% (active); that for `CO/N=C(/C(=O)NC1C(=O)N2C(C(=O)O)=C(CSc3nc(=O)c(=O)[nH]n3C)CSC12)c1csc(N)n1` (stereo not given) was -0.639% (inactive). The value for `O=C(NOCC1CC1)c1ccc(F)c(F)c1Nc1ccc(I)cc1Cl` was 11.9% (inactive). The value for `CCC(=O)Nc1cccc(Oc2nc(Nc3ccc(N4CCN(C)CC4)cc3OC)ncc2Cl)c1` was 7.36% (inactive). Take `COc1ccccc1N1CCN(CC2CN3C(=O)N(C)c4ccccc4C3=N2)CC1` (stereo not given): the activity change, negative = inhibition is 1.95% (inactive). The value for `CC(C)(C)CC(C)(C)c1ccc(O)c(-n2nc3ccccc3n2)c1` was 47.6% (inactive). For `CCOC(=O)c1ccc(OCCC2CCN(c3ccc(C)nn3)CC2)cc1`, the activity change, negative = inhibition was 9.97% (inactive). The value for `COc1nc2ccc(Br)cc2cc1[C@@H](c1ccccc1)[C@@](O)(CCN(C)C)c1cccc2ccccc12` was 48% (inactive). The value for `CCCC(C)NC(=O)c1ccc(Cl)c(Cl)c1` (stereo not given) was 6.33% (inactive). The value for `COC(=O)C1=C(C)NC(C)=C(C(=O)OCCCN2CCC(c3ccccc3)(c3ccccc3)CC2)[C@H]1c1cccc([N+](=O)[O-])c1` was -68.2% (inactive) and -79.8% (active); that for `C[C@@H]1O[C@@H](OC[C@H]2OC(Oc3c(-c4ccc(O)c(O)c4)oc4cc(O)cc(O)c4c3=O)[C@H](O)[C@@H](O)[C@@H]2O)[C@H](O)[C@H](O)[C@H]1O` (stereo not given in full) was 0.376% (inactive); that for `CN1C2CC(OC(=O)[C@H](CO)c3ccccc3)C[C@H]1[C@H]1OC21` (stereo not given in full) was 1.54% (inactive). `CC1(C)CC23C(=O)CCC(O)C2(C)CCC13` (stereo not given): the activity change, negative = inhibition was 11.7% (inactive). The value for `CCOC(CN1CCN(CC(C)C(=O)c2ccccc2)CC1)c1ccccc1` (stereo not given) was 31.9% (inactive); that for `CCC(CC)O[C@@H]1C=C(C(=O)O)C[C@H](N)[C@H]1NC(C)=O` was 3.98% (inactive). `Fc1ccc(C2CCNCC2COc2ccc3c(c2)OCO3)cc1` (stereo not given): the activity change, negative = inhibition is 28.3% (inactive). Regarding `Cc1cccc(/C=N/Nc2cc(N3CCOCC3)nc(OCCc3ccccn3)n2)c1`, the activity change, negative = inhibition is -83.9% (active). The value for `CC(C)CCCC(C)[C@H]1CCC2C3C(=O)C=C4C[C@@H](O)CC[C@]4(C)C3CC[C@@]21C` (stereo not given in full) was -7.52% (inactive). For the compound `O=C(NC1CCN(Cc2ccccc2)CC1)c1ccc(I)cc1`, the activity change, negative = inhibition was 21.8% (inactive) and 21.3% (inactive). As for `CCC[C@@]1(CCc2ccccc2)CC(=O)C([C@H](CC)c2cccc(NS(=O)(=O)c3ccc(C(F)(F)F)cn3)c2)C(=O)O1` (stereo not given in full), the activity change, negative = inhibition was 10.4% (inactive).

In the case of `C[C@@H]1O[C@@H](O[C@H]2[C@H](Oc3cc(O)c4c(=O)cc(-c5ccc(O)cc5)oc4c3)O[C@H](CO)[C@@H](O)[C@@H]2O)[C@H](O)[C@H](O)[C@H]1O`, the activity change, negative = inhibition was 5.34% (inactive). On to `Cc1cc(OCCCS(C)(=O)=O)cc(C)c1-c1cccc(COc2ccc3c(c2)OC[C@H]3CC(=O)O)c1`, for which the activity change, negative = inhibition was 15.8% (inactive). The value for `CC(=O)N[C@H]1CSSC[C@@H](C(N)=O)NC(=O)[C@H](C(C)C)NC(=O)[C@H](C)NC(=O)[C@H](Cc2cnc[nH]2)NC1=O` was -4.46% (inactive).

Consider `CC(C)c1nc(CN(C)C(=O)N[C@@H](CCN2CCOCC2)C(=O)N[C@H](CC[C@H](Cc2ccccc2)NC(=O)OCc2cncs2)Cc2ccccc2)cs1`, for which the activity change, negative = inhibition was -16.7% (inactive). The value for `Fc1ccc(-n2cc(CCCCN3CCC4(CC3)OCc3ccccc34)c3ccccc32)cc1` was -77.2% (active). For the compound `N=C(N)c1ccc2cc(OC(=O)c3ccc(N=C(N)N)cc3)ccc2c1`, the activity change, negative = inhibition is 4.69% (inactive). The value for `CSc1ccc2c(c1)N(CCC1CCCCN1C)c1ccccc1S2` (stereo not given) was 31.1% (inactive) and -16.1% (inactive); that for `CC(=O)c1ccc2c(c1)[C@@H]1C=CC[C@@H]1[C@H](c1cc3c(cc1Br)OCO3)N2` was -79.7% (active); that for `O=C(Nc1ccccc1)C12CC1/C(=N\O)c1ccccc1O2` (stereo not given) was 7.7% (inactive) and 0.127% (inactive). On to `CC1COC2(CCN(c3nc(=O)c4cc(C(F)(F)F)cc([N+](=O)[O-])c4s3)CC2)O1` (stereo not given), for which the activity change, negative = inhibition is 301% (inactive).

As to `Cc1cc(Nc2nc(N[C@@H](C)c3ncc(F)cn3)ncc2Cl)n[nH]1`, the activity change, negative = inhibition was 2.85% (inactive). Turning to `O=Nc1c(-c2c(O)[nH]c3cc(Br)ccc23)[nH]c2ccccc12`, the activity change, negative = inhibition was -87.9% (active).

As for `CSC1SCC2C(=O)N(C)C(C(C)C)C(=O)OCC(NC(=O)c3cnc4ccccc4n3)C(=O)NC(C)C(=O)N(C)C1C(=O)N(C)C(C(C)C)C(=O)OCC(NC(=O)c1cnc3ccccc3n1)C(=O)NC(C)C(=O)N2C` (stereo not given), the activity change, negative = inhibition was -84.4% (active).

Turning to `CN1CCc2ccccc2Cc2[nH]c3ccccc3c2CC1`, the activity change, negative = inhibition is 12.1% (inactive). For `CC(C)OC(=O)[C@H](C)N[P@@](=O)(OC[C@H]1O[C@@H](n2ccc(=O)[nH]c2=O)[C@](C)(F)[C@@H]1O)Oc1ccccc1`, the activity change, negative = inhibition was 5.02% (inactive) and 18.5% (inactive). The value for `COc1ccc(/C=C/c2cc(O)cc(O[C@@H]3O[C@H](CO)[C@@H](O)[C@H](O)[C@H]3O)c2)cc1` was 12.1% (inactive). The value for `CN(C)C1CCN(C(=O)c2ccc(NC(=O)Nc3ccc(-c4nc(N5CCOCC5)nc(N5CCOCC5)n4)cc3)cc2)CC1` was -1.91% (inactive). The value for `CC(=O)Oc1cc2c(c(C)c1OC(C)=O)CC=C1[C@@]2(C)CC[C@@]2(C)C3C[C@](C)(C(=O)O)CC[C@]3(C)CC[C@]12C` (stereo not given in full) was -93.4% (active). On to `Cc1ccc(C(=O)c2cc(O)c(O)c([N+](=O)[O-])c2)cc1`, for which the activity change, negative = inhibition is -80% (active) and 2.13% (inactive). Take `Nc1ncnc2c1c(-c1cccc(OCc3ccccc3)c1)cn2C1CC(CN2CCC2)C1` (stereo not given): the activity change, negative = inhibition is -81.2% (active). As to `N=C(N)S/C=C\C(=O)O`, the activity change, negative = inhibition was 28% (inactive).

With `N#CC(C#N)=C(N)/C(C#N)=C/c1cc(O)c(O)c(O)c1`, the activity change, negative = inhibition is 5.32% (inactive). The value for `COc1cc([C@@H]2Oc3c(O)cc([C@H]4Oc5cc(O)cc(O)c5C(=O)[C@@H]4O)cc3[C@H]2CO)ccc1O` was -10.5% (inactive); that for `CCC[C@@H]1C[C@@H](C(=O)NC(C(C)Cl)[C@H]2O[C@H](SC)[C@H](O)[C@@H](O)[C@H]2O)N(C)C1` (stereo not given in full) was -1.81% (inactive) and 9.35% (inactive); that for `Cc1cccc(-c2[nH]c(C(C)(C)C)nc2-c2ccc3c(c2)OCO3)n1` was -75.7% (active). `C[N+]1(C)[C@@H]2CC(OC(=O)C(O)(c3cccs3)c3cccs3)C[C@H]1[C@@H]1O[C@@H]12` (stereo not given in full): the activity change, negative = inhibition was 13.9% (inactive).

On to `COc1ccc(CCO[C@@H]2CCCC[C@H]2N2CC[C@@H](O)C2)cc1OC`, for which the activity change, negative = inhibition was 23% (inactive). The value for `O=C(Nc1cc2cc[nH]c2cn1)c1ccccc1` was -32.1% (inactive).
